Compound activity from PubChem.
HTT-AS act: HTT-AS promoter activation; HEK293 HTT-AS promoter firefly luciferase reporter, 24 h; response scale: percent change from vehicle, -100% = no light; Potency, µM (doses to about 57.5 µM), for inactives: top-dose activity change, positive = activation, actives largely listed as activators; 48,000 compounds, 0.24% hits; also: nearly all actives have a fitted effect of over 55% in size
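Luminescence was read after Dual-Glo reagent and a 10 min room-temperature incubation. Values were normalized to vehicle (0% activity) and zero RLU (-100% activity). Reporter HEK293 cells had been exposed to compounds (up to 57.5 uM final) for 24 h.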
HTT promoter inh: inhibitors of huntingtin promoter activity; HEK293 HTT promoter firefly luciferase reporter, 24 h; Potency, µM (series often up to 57.5 µM), without a hit: top-dose activity change, negative = inhibition, most hits filed as inhibitors; 48,000 compounds, 0.93% hits; also: nearly all actives have a fitted effect of over 50% in size
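Firefly luciferase signal from promoter-reporter HEK293 cells was scaled between vehicle (0%) and zero RLU (-100%). Compounds were tested at final concentrations of up to 57.5 uM over 24 h at 37 degrees C. PTC124 at 50 uM final served as control inhibitor.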
FH mod: Identification of activators of human fumarate hydratase by quantitative high-throughput screening. Fumarate hydratase, mitochondrial (Homo sapiens), P07954. FH coupled MDH/diaphorase resazurin fluorescence, 15 min. Potency, µM (series often up to 79.9 µM), for inactives: at the highest dose activity change, negative = inhibition, most hits filed as inhibitors. 54,000 compounds, 0.22% hits. AID 1347055, 2019; also: % is scaled to controls: 0 for no effect and ±100 for the full control effect; the screen sought activators but most active calls are inhibition curves; nearly all actives have a fitted effect of over 45% in size
NTMT1 inhibitor: inhibitors of human N-terminal methyltransferase NTMT1 | 59,000 compounds, 2.5% hits | Potency, µM (series often up to 114 µM), for the others: at the top dose activity change, negative = inhibition, usual class: inhibitors | Q9BV86 | NTMT1 MTase-Glo SAH luminescence, purified enzyme | AID 1645870;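 also: plate controls were DMSO vehicle for no effect and no enzyme for full effect; nearly all actives have a fitted effect of over 65% in size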
Target sequence (Q9BV86 whole entry, looked up): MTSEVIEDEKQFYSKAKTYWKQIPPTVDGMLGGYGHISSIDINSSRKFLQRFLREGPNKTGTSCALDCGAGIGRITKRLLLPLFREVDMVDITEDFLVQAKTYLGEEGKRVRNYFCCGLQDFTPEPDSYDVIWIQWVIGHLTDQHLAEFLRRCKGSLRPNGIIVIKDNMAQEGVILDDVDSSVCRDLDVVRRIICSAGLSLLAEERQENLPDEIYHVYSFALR
* hit, by the source's call; ! = repeats disagree; [ ] = another dose, or the depositor's remark. Shown are actives, neighbours in structure and some others; about 2.6% of the full set was active somewhere. Calls follow the shape of the dose curve; as a rule, active = well fitted curve in the direction sought with a large enough effect; inconclusive = small, poorly fitted or top-dose-only effect, or another doubt; inactive = no such curve, though single readings can be large; an effect the other way counts as inactive or inconclusive. Potency is read from the fitted curve at half-maximal effect.

Screening CC(C)N1CCc2c(sc(NC(=O)c3ccccc3)c2-c2nc3ccccc3s2)C1 returned NTMT1 inhibitor 7.9%.
Clc1cccc(-c2ccc(-c3nnc(CCCc4ccc5cccnc5n4)o3)cc2)c1 was read as NTMT1 inhibitor -22.3%.
For CC1Cc2cc(S(=O)(=O)NCc3ccccc3Cl)ccc2N1C(=O)C1CCC1 (configuration not stated) the results were HTT-AS act -80.1%, HTT promoter inh 28.2µM*, FH mod -14.3% and NTMT1 inhibitor 11.5%.
For CS(=O)(=O)c1ccc(-c2cn3ccccc3n2)cc1 the results were HTT-AS act inconclusive, HTT promoter inh 6.7%, FH mod -0.9%[53.3 µM] and NTMT1 inhibitor 7.08µM*.
COc1ccc(CC2=NN3C([C@@H](CCc4ccccc4)[C@@H](C)O)=NC(C)C3C(=O)N2)cc1OC (some centres not stated) was read as HTT-AS act 7.69µM*, HTT promoter inh 45.1%, FH mod -12.0%[53.3 µM] and NTMT1 inhibitor inconclusive.
`Cc1ccc2nc(-c3ccccn3)c(Nc3ccccc3C)n2c1` gave HTT-AS act -75.3%, HTT promoter inh 35.5µM*, FH mod inconclusive and NTMT1 inhibitor 9.0%.
For O=C(Cc1ccc(Cl)c(Cl)c1)Nc1ccc(S(=O)(=O)Nc2ccccc2)cc1 the results were NTMT1 inhibitor 8.9%.
For COc1ccccc1N1CCN(S(=O)(=O)c2ccc(-c3ccno3)cc2OC)CC1 the results were HTT-AS act -33.2%, HTT promoter inh -19.8%, FH mod -12.6% and NTMT1 inhibitor 89.1µM*.
Screening CNCc1ccc(-c2[nH]c3cc(F)cc4c3c2CCNC4=O)cc1 returned HTT-AS act -6.4%, HTT promoter inh 5.5%, FH mod 1.3% and NTMT1 inhibitor 6.31µM*!.
`O=C(O)c1cccnc1Nc1cccc(C(F)(F)F)c1` gave HTT-AS act -15.0%, HTT promoter inh -4.5%, FH mod -16.4%[53.3 µM] and NTMT1 inhibitor inconclusive.
`Cc1cc(N[S+](=O)([O-])c2ccc(NC(=O)Cc3ccc(F)c(C)c3)cc2)no1` gave NTMT1 inhibitor 8.4%.
For Cn1c(SCc2ccc(F)cc2)nc2ccc(C(=O)NCc3ccc(Cl)cc3)cc21 the results were HTT-AS act -44.5%, HTT promoter inh inconclusive, FH mod -14.0% and NTMT1 inhibitor 18.4%.
Screening CC(/C=C/[C@@H]1C[C@]1(C)c1ccc2c(c1)C(C)(C)CCC2(C)C)=C\C(=O)O returned NTMT1 inhibitor -3.2%.
`Cn1c(=O)c2c(nc(CN3CCN(C(=O)C4CC4)CC3)n2Cc2cccc(F)c2)n(C)c1=O` gave NTMT1 inhibitor 18.8%.
CC1CCN(C(=O)c2cc(-c3ccc(Cl)cc3)on2)CC1 was read as HTT-AS act 2µM*, HTT promoter inh 74.3%, FH mod -10.2% and NTMT1 inhibitor -0.7%.
Screening NC(=O)Nc1cc(-c2ccc(CN3CCOCC3)c(F)c2)sc1C(=O)N[C@H]1CCCNC1 returned NTMT1 inhibitor 10.9%[57.5 µM].
Screening Cc1cccc(CNc2ncnc3ccc(-c4ccc5c(c4)OCO5)cc23)c1 returned NTMT1 inhibitor 5.2%[57.5 µM].
`CC(=O)O[C@H](C[C@@H](C)[C@H]1C(=O)[C@H](O)[C@@]2(C)[C@@H]3CCC4C(C)(C)[C@@H](O[C@@H]5OC[C@H](O)[C@H](O)[C@H]5O)CC[C@@]45C[C@@]35CC[C@]12C)[C@@H]1OC1(C)C` (some centres not stated) gave FH mod -20.4%[20.6 µM] and NTMT1 inhibitor 10.7%[12.6 µM].
For COc1ccc(CCNS(=O)(=O)c2ccc3c(c2)CC(C)N3C(=O)C2CCC2)cc1OC (configuration not stated) the results were HTT-AS act -24.2%, HTT promoter inh inconclusive, FH mod -0.5% and NTMT1 inhibitor -2.2%.
N=C(N)c1ccc2cc(OC(=O)c3ccc(N=C(N)N)cc3)ccc2c1 was read as HTT-AS act -15.0%, HTT promoter inh -2.5%, FH mod -2.5%[53.3 µM] and NTMT1 inhibitor 79.4µM*!.
Screening Cc1ccc(NC(=O)c2ccc(F)c(S(=O)(=O)NCCc3ccccc3)c2)cc1F returned HTT-AS act -39.2%, HTT promoter inh 28.2µM*, FH mod inconclusive and NTMT1 inhibitor 1.6%.
For Nc1ncnc2c1ncn2[C@@H]1O[C@H](CO)[C@@H](O)[C@H]1O the results were HTT-AS act -13.3%, HTT promoter inh -8.2%, FH mod 0.0%[53.3 µM] and NTMT1 inhibitor 50.1µM*!.
COc1ccc(NC(=O)c2ccc(-c3nc(CSc4ccccc4)c(C)o3)cc2)cc1OC was read as HTT-AS act -23.0%, HTT promoter inh inconclusive, FH mod inconclusive and NTMT1 inhibitor -5.1%.
For CC(=O)Nc1sc2c(c1-c1cccc3c1sc1ccccc13)CCNC2 the results were NTMT1 inhibitor -5.2%.
COc1ccccc1C(=O)Nc1nnc(SCc2cc(=O)n3ccc(C)cc3n2)s1 was read as HTT-AS act 19.6%, HTT promoter inh 26.1%, FH mod 1.12µM* and NTMT1 inhibitor 8.4%.
For COCC(=O)NC/C=C/c1ccc2ncnc(Nc3ccc(Oc4ccc(C)nc4)c(C)c3)c2c1 the results were FH mod -9.7% and NTMT1 inhibitor inconclusive.
`CCN(CC)CCCC(C)Nc1c2ccc(Cl)cc2nc2ccc(OC)cc12` (configuration not stated) gave HTT-AS act -1.8%, HTT promoter inh 9.0%, FH mod 3.2%[53.3 µM] and NTMT1 inhibitor 44.7µM*!.
For Cc1cn(C[C@H](N)C(=O)O)c(=O)n(Cc2ccsc2C(=O)O)c1=O the results were FH mod -7.8% and NTMT1 inhibitor 3.4%[57.5 µM].
For Cc1ccc(-n2nc3c(=O)n(C(C)C(=O)NCc4ccccc4C)nc(C)c3c2C)cc1 (configuration not stated) the results were HTT-AS act -43.0%, HTT promoter inh inconclusive, FH mod -12.7% and NTMT1 inhibitor inconclusive.
For CN1CCc2cccc3c2[C@H]1Cc1ccc(O)c(O)c1-3 the results were HTT-AS act -1.6%, HTT promoter inh -2.7%, FH mod inconclusive and NTMT1 inhibitor 22.4µM*.
CCNC(=O)c1noc(-c2cc(Cl)c(O)cc2O)c1-c1ccc(OC)cc1 was read as FH mod 0.3% and NTMT1 inhibitor 4.0%[57.5 µM].
Screening Nc1ncnc2c1c(-c1cccc(OCc3ccccc3)c1)cn2C1CC(CN2CCCC2)C1 (configuration not stated) returned HTT-AS act -11.9%, HTT promoter inh -27.4%, FH mod -3.0% and NTMT1 inhibitor 12.6µM*.
`CN(Cc1ccc(C(=O)O)cc1)c1ccc(OCc2c(-c3c(Cl)cccc3Cl)noc2C2CC2)nc1C(F)(F)F` gave FH mod 15.8µM* and NTMT1 inhibitor inconclusive.
Screening CC1OC(OC2C(CO)OC(OCC3OC(OC(=O)C45CCC(C)(C)CC4C4=CCC6C7(C)CCC(OC8OC(C(=O)O)C(O)C(OC9OC(CO)C(O)C(O)C9O)C8O)C(C)(C)C7CCC6(C)C4(C)CC5)C(O)C(O)C3O)C(O)C2O)C(O)C(O)C1O (configuration not stated) returned FH mod 3.5%[13.5 µM] and NTMT1 inhibitor -0.3%[6.45 µM].
